Some test systems named below: HCT-15 colon; SNB-75 CNS; SNB-19 CNS; U251 CNS; PC-3 prostate; SK-MEL-5 melanoma; UACC-62 melanoma; LOX IMVI melanoma; SK-MEL-28 melanoma.
What all share (test): NCI-60 one-dose screen, 48 h (100 = growth as untreated, 0 = no growth, -100 = all killed)
What all share (details): 10 µM unless noted

“And” between values parts separate entries of the source, which are not always exact repeats. Equal entries are not always repeated. Compounds without any hit were thinned out: in the full panel of roughly 83,000, 20% have a hit.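 48-hour exposure, single concentration, 96-well plates; percent growth endpoint where 0 means no net growth. Active: below 10.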 Unmarked numbers belong to inactive results. The source made the active and inactive calls.

Consider `O=C(Nc1ccccc1)Oc1c(Cl)c(Cl)c(Cl)c(Cl)c1Cl`, for which the growth with HCT-15 colon is 102% and 99.8%; in the assay with SNB-75 CNS, 93.1% and 77.4%; in the assay with SNB-19 CNS, 93.5% and 100%; in the assay with U251 CNS, 99% and 100%; with PC-3 prostate it was 95.6% and 93.6%; in the assay on SK-MEL-5 melanoma, 101% and 96.1%. The growth was 88.8% and 89.5% with UACC-62 melanoma; 99% and 93.1% in the assay on LOX IMVI melanoma; 119% and 101% in the assay with SK-MEL-28 melanoma.
In the case of `Cc1ccc(N=C=C(c2ccccc2)c2ccccc2)cc1`, the growth with HCT-15 colon is 67.6%; in the assay with SNB-75 CNS, 78.1%; with SNB-19 CNS, 85.2%; in the assay on U251 CNS, 81.5%; in the assay with PC-3 prostate, 66.9%; in the assay with SK-MEL-5 melanoma, 89.3%. The growth with UACC-62 melanoma is 84.6%; in the assay on LOX IMVI melanoma it was 5.05% (active); with SK-MEL-28 melanoma, 106%.
For the compound `COc1cc(/C=C/C(C)=O)ccc1O`, the growth in the assay on HCT-15 colon is 96.9% and 96.3%; in the assay on SNB-75 CNS it was 98.4% and 82.5%; in the assay on SNB-19 CNS, 98.3% and 112%; in the assay with U251 CNS it was 103% and 104%; with PC-3 prostate it was 92.5% and 102%; with SK-MEL-5 melanoma it was 97% and 113%. Moreover, the growth was 88.5% and 107% in the assay with UACC-62 melanoma; 104% with LOX IMVI melanoma; 112% and 103% in the assay on SK-MEL-28 melanoma.
Turning to `O=C1c2ccccc2C(=O)N1c1ccccc1`, the growth was 105% in the assay with HCT-15 colon; 89.2% in the assay with SNB-75 CNS; 93.1% with U251 CNS; 101% with PC-3 prostate; 105% in the assay with SK-MEL-5 melanoma; 92% in the assay on UACC-62 melanoma. Moreover, the growth is 104% with LOX IMVI melanoma and 115% in the assay on SK-MEL-28 melanoma.
Take `CC(C)(C)c1ccc(O)c(C2CCCCC2)c1`: the growth with HCT-15 colon is 102%; with SNB-75 CNS it was 100%; in the assay with SNB-19 CNS, 122%; with U251 CNS, 101%; with PC-3 prostate it was 95%; with SK-MEL-5 melanoma, 96.3%. Moreover, the growth in the assay on UACC-62 melanoma was 96.7%; in the assay with LOX IMVI melanoma it was 104%; in the assay on SK-MEL-28 melanoma it was 110%.
As for `O=C1OCc2cccc3cccc1c23`, the growth was 94.6% with HCT-15 colon; 85.2% in the assay with SNB-75 CNS; 104% in the assay on SNB-19 CNS; 106% in the assay with U251 CNS; 89.5% in the assay with PC-3 prostate; 101% in the assay with SK-MEL-5 melanoma. The growth in the assay on UACC-62 melanoma is 95.5%; in the assay with LOX IMVI melanoma, 103%; in the assay on SK-MEL-28 melanoma, 107%.
As to `C[N+](C)=c1ccc2nc3c(cc(NCCCNc4cc5oc6cc(=[N+](C)C)ccc-6nc5c5ccccc45)c4ccccc43)oc-2c1`, the growth in the assay on HCT-15 colon is -29.2% (active); in the assay on SNB-75 CNS it was 39.6%; in the assay on SNB-19 CNS, -24.6% (active); in the assay with U251 CNS, -20.1% (active); in the assay with PC-3 prostate, 6.83% (active); in the assay on SK-MEL-5 melanoma it was -96.3% (active). Also, the growth in the assay on UACC-62 melanoma is 43.3%; in the assay on LOX IMVI melanoma, -45.5% (active); with SK-MEL-28 melanoma, 64.8%.
For the compound `CN(C)CCOc1ccc2c(c1)C(=O)/C(=C\c1ncc([N+](=O)[O-])n1C)C2`, the growth in the assay with HCT-15 colon was -10.2% (active); in the assay with SNB-75 CNS, -86.6% (active); with SNB-19 CNS it was -39.2% (active); in the assay with U251 CNS, -14.4% (active); in the assay with PC-3 prostate, -11.2% (active); in the assay on SK-MEL-5 melanoma, -97.6% (active). For the same compound, the growth in the assay with UACC-62 melanoma is -59.7% (active); in the assay on SK-MEL-28 melanoma, -71.2% (active).
With `CCCCCCC(C)c1ccccc1O` (configuration not stated) (tested in a mixture with another compound), the growth in the assay with HCT-15 colon is 105%; in the assay on SNB-75 CNS, 128%; in the assay on SNB-19 CNS, 106%; in the assay with PC-3 prostate, 94.8%; with SK-MEL-5 melanoma, 111%; in the assay with UACC-62 melanoma, 99.6%. In the assay on SK-MEL-28 melanoma, the growth is 111%.
As to `CC(=O)ON=C1C=CC(=C(C#N)c2ccccc2)C=C1`, the growth with HCT-15 colon is 8.51% (active); in the assay on SNB-75 CNS, 19.6%; with SNB-19 CNS it was 82.5%; with U251 CNS, 22.9%; with PC-3 prostate, -1.95% (active); in the assay with SK-MEL-5 melanoma, 48.1%. The growth is 26.1% with UACC-62 melanoma, 5.8% (active) with LOX IMVI melanoma and 55.5% in the assay with SK-MEL-28 melanoma.
As to `CC1=CC(O)C2CC1C2(C)C` (configuration not stated), the growth in the assay with HCT-15 colon is 104% and 112%; in the assay on SNB-75 CNS, 84.6% and 95.3%; in the assay with SNB-19 CNS it was 103% and 116%; with U251 CNS it was 100% and 110%; with PC-3 prostate, 94.9% and 86.4%; in the assay with SK-MEL-5 melanoma, 103% and 104%. The growth in the assay with UACC-62 melanoma is 101% and 105%; in the assay on SK-MEL-28 melanoma it was 107% and 115%.
For `CCOC(=O)/C=C/c1ccc([N+](=O)[O-])o1`, the growth is -3.85% (active) in the assay with HCT-15 colon; 98.7% in the assay with SNB-75 CNS; 97.2% in the assay with SNB-19 CNS; 93.4% with PC-3 prostate; 69.1% in the assay with SK-MEL-5 melanoma; 32.6% with UACC-62 melanoma. The growth with LOX IMVI melanoma was -29.6% (active); in the assay on SK-MEL-28 melanoma, 26.4%.
